Screens from PubChem.
Hits are enriched below; roughly 15% of the tested compounds scored in any of these assays.
ELG1 DNA repair = inhibitors of ELG1-dependent DNA repair in HEK293T cells; HEK293T ELG1-luciferase reporter, luminescence, 16 h; DNA damage induced by 5-fluorouridine; Potency, µM (doses to about 46.1 µM), for the others: top-dose activity change, negative = inhibition, most hits filed as inhibitors; 330,000 compounds, 2.3% hits; note: nearly all actives have a fitted effect of over 55% in size
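5-Fluorouridine DNA damage + compound/DMSO, 2,000 cells/well, 16 h, 37 °C/5% CO2. ONE-Glo, 30 min RT, luminescence. Readout = decrease in reporter signal.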
TDP1 cell CPT = DT40-hTDP1 cell growth loss with CPT; chicken DT40 Tdp1-/-;hTDP1 cells + 20 nM CPT, ATP luminescence, 48 h; Potency, µM (top dose mostly 46.2 µM), for the others: at the top dose activity change, negative = growth inhibition, usual class: inhibitors; 420,000 compounds, 12% hits; AID 686979; note: nearly all actives have a fitted effect of over 55% in size
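Chicken DT40 Tdp1-/- cells complemented with human TDP1, 400 cells/well, exposed to compounds plus 20 nM camptothecin for at least 48 h at 37 C; viability read as ATP content by CellTiter-Glo luminescence.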
ALOX12 inh = blocks human arachidonate 12S-lipoxygenase; P18054; 580,000 compounds, 1.1% hits; purified 12hLO, xylenol orange hydroperoxide absorbance; Potency, µM (highest dose often 108 µM), inactives show at the top dose activity change, negative = inhibition, actives largely listed as inhibitors; AID 1671190
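Hydroperoxide product was detected by ferrous iron/xylenol orange as the 573 to 405 nm absorbance ratio. Arachidonic acid at 40 uM (final) was turned over for 30 min at room temperature by 150 nM human 12hLO, pH 7.0 Hepes buffer, after 15 min compound preincubation.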
TDP1 cell noCPT = qHTS for Inhibitors of human tyrosyl-DNA phosphodiesterase 1 (TDP1): qHTS in cells in absence of CPT; AID 686978, 2013; 420,000 compounds, 15% hits; DT40 Tdp1-/- hTDP1 cells, no CPT, ATP luminescence, 48 h; Potency, µM (highest dose often 46.2 µM), for inactives: top-dose activity change, negative = growth inhibition, hits mostly inhibitors; note: nearly all actives have a fitted effect of over 55% in size
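Growth of hTDP1-complemented DT40 Tdp1-knockout cells is measured by ATP luminescence after at least 48 hr compound exposure at 37 °C, with DMSO substituting for the 20 nM CPT used in the parallel screen.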
RORg inh = blocks mouse ROR gamma transcriptional activity; P51450; Drosophila S2 Gal4-RORgamma UAS-luciferase reporter, 20 h; Potency, µM (titrated, usually from 53.6 µM), inactives show at the top dose activity change, negative = inhibition, hits mostly inhibitors; 310,000 compounds, 5.4% hits; AID 2551; note: nearly all actives have a fitted effect of over 60% in size
Target sequence (P51450 whole entry, looked up, the tested form may be a part): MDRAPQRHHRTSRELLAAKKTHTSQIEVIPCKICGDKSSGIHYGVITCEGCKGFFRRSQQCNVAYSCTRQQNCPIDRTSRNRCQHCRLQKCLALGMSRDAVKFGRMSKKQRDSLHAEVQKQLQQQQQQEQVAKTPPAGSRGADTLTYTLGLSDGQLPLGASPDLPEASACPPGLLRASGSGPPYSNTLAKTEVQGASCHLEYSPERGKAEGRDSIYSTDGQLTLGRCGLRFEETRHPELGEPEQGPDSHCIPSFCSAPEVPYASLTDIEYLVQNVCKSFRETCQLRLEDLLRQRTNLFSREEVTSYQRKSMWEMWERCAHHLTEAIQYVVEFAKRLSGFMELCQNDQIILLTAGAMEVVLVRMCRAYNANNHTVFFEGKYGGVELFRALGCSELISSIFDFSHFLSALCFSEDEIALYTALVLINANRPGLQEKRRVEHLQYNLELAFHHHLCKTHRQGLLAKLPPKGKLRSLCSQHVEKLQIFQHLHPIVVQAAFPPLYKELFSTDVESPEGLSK
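Drosophila Schneider cells stably carrying a metallothionein-driven Gal4 DBD–ROR gamma fusion and a UAS-Photinus luciferase reporter were exposed to compound for 1 hr, then induced with copper sulfate (700 uM final) for 20 hr at ambient temperature before luminescence reading.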
VP16 counter = Gal4-VP16 reporter inhibition counter-screen. Drosophila S2 Gal4-VP16 UAS-luciferase, luminescence, 20 h. Potency, µM (titrated, usually from 53.6 µM), inactives show at the highest dose activity, negative = inhibition, actives largely listed as inhibitors. 310,000 compounds, 3.5% hits;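 note: Gal4-VP16 expression switched on by copper sulfate through the metallothionein promoter; nearly all actives have a fitted effect of over 50% in size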
* marks the source's active call; other numbers are inactive results. Calls come from the whole dose curve; as a rule, active = well fitted curve in the direction sought with a large enough effect; inconclusive = small, poorly fitted or top-dose-only effect, or another doubt; inactive = no such curve, though single readings can be large; an effect the other way counts as inactive or inconclusive. % is set by controls: 0 for no effect and ±100 for the full control effect; potency is the fitted concentration of half-maximal effect.

`CC(C)N1CC=C2C(C#N)=C(N)C(C#N)(C#N)C(c3ccccc3)C2C1` (configuration not stated) gave ELG1 DNA repair 1.4%, TDP1 cell CPT inconclusive, ALOX12 inh 0.0%, TDP1 cell noCPT 14.1µM*, RORg inh -7.0% and VP16 counter -0.6%.
Screening Cc1cc(C(=O)NC2CCCc3c2cnn3-c2cccc(C)c2C)no1 (configuration not stated) returned ELG1 DNA repair inconclusive, TDP1 cell CPT 20.6µM*, ALOX12 inh 0.0%, TDP1 cell noCPT 16.4µM*, RORg inh inconclusive and VP16 counter inconclusive.
CCOc1ccc(CCNCc2c(C(=O)O)n(Cc3ccc(C)cc3)c3cc(OC)ccc23)cc1 was read as TDP1 cell CPT inconclusive, ALOX12 inh 7.3% and TDP1 cell noCPT 18.4µM*.
For Cc1cc2ccccc2n1CC(=O)Nc1ccc(OCC(N)=O)cc1 the results were ALOX12 inh -11.1%.
`CCOc1ccc(C2Nc3ccccc3C(=O)N2C2CC2)cc1OC` (configuration not stated) gave ALOX12 inh 30.7%.
Cc1ccc(NC(=O)CC(C)CC(=O)NCc2ccccc2)cc1Cl (configuration not stated) was read as ELG1 DNA repair -14.6%, TDP1 cell CPT 13µM*, ALOX12 inh 0.0%, TDP1 cell noCPT inconclusive, RORg inh -5.2% and VP16 counter 1.2%.
For COc1ccccc1CCC(=O)N1CCCN(c2cc(-c3ccc(Cl)cc3)[nH]n2)CC1 the results were ALOX12 inh 32.0%.
For CCN1C(=O)/C(=C\c2cn(CCC#N)nc2-c2ccc(F)cc2)SC1=S the results were ELG1 DNA repair 14.6µM*, TDP1 cell CPT inconclusive, ALOX12 inh inconclusive, TDP1 cell noCPT -29.4%, RORg inh inconclusive and VP16 counter -6.1%.
`Cc1ccc(N2CCN(C(=O)c3c(C)oc4ncn(C)c(=O)c34)CC2)c(C)c1` gave TDP1 cell CPT 2.1%, ALOX12 inh -18.6% and TDP1 cell noCPT -4.1%.
For CCC(CO)NS(=O)(=O)c1cc(C)c(Br)cc1Cl (configuration not stated) the results were ALOX12 inh 17.0%.
Screening CCOC(=O)c1cc(-c2csc(Nc3c(C)cc(C)cc3C)n2)on1 returned ELG1 DNA repair -4.6%, TDP1 cell CPT -25.8%, ALOX12 inh 20µM*, TDP1 cell noCPT -9.4%, RORg inh 2.4% and VP16 counter -9.8%.
Cc1ccc(NC(=O)/C=C/c2cccs2)c([N+](=O)[O-])c1 was read as ELG1 DNA repair inconclusive, TDP1 cell CPT 13µM*, ALOX12 inh -20.8%, TDP1 cell noCPT 23.1µM*, RORg inh -16.7% and VP16 counter -16.6%.
For Cn1cc(CN(C(=O)Nc2ccc(Cl)c(Cl)c2)C2CCCCC2)c2ccccc21 the results were TDP1 cell CPT 2.31µM*, ALOX12 inh -15.5% and TDP1 cell noCPT 4.11µM*.
CC(=O)N1CCN(c2nnc(-c3ccc(C)cc3)c3ccccc23)CC1 was read as ELG1 DNA repair -7.8%, TDP1 cell CPT 4.8%, ALOX12 inh 11.2%, TDP1 cell noCPT inconclusive, RORg inh 27.0% and VP16 counter 1.5%.
O=C(/C=C/c1ccccc1)CC(O)(c1ccccc1)C(F)(F)F (configuration not stated) was read as ELG1 DNA repair inconclusive, TDP1 cell CPT 16.4µM*, ALOX12 inh 6.3%, TDP1 cell noCPT 11.2µM*, RORg inh inconclusive and VP16 counter inconclusive.
For C/C(=N\NC(=O)c1ccncc1)c1ccc(N2CCOCC2)cc1 the results were ELG1 DNA repair 13.6%, TDP1 cell CPT -18.9%, ALOX12 inh -3.9% and TDP1 cell noCPT -6.4%.
Screening COC(=O)CC1C(=O)NCCN1S(=O)(=O)c1cc(Cl)ccc1Cl (configuration not stated) returned ALOX12 inh -11.2%.
CC(=O)Oc1ccc(N2C(=O)C3C(C2=O)C2(C)C=CC3(C)O2)cc1 (configuration not stated) was read as ELG1 DNA repair -3.3%, RORg inh 3.98µM* and VP16 counter 4.47µM*.
`Cc1cccc(/C=C2/Sc3ccc(C(=O)NCCCN4CCOCC4)cc3NC2=O)c1` gave ELG1 DNA repair -11.6%, ALOX12 inh -18.8%, RORg inh inconclusive and VP16 counter inconclusive.
Screening COc1ccccc1CCC(=O)N1[C@@H]2CC[C@H]1CC(NC(=O)c1ccc(F)cc1)C2 (some centres not stated) returned ALOX12 inh 51.1%.
`CNc1cccnc1C=NNC(N)=S` gave TDP1 cell CPT 1.16µM*, ALOX12 inh 0.8% and TDP1 cell noCPT 0.92µM*.
Screening C/C(=N\NC(=O)c1cccnc1)c1c(O)cc(C)oc1=O returned ELG1 DNA repair 18.2%, TDP1 cell CPT 4.7%, ALOX12 inh -0.3%, TDP1 cell noCPT 3.5%, RORg inh -44.4% and VP16 counter 2.1%.
O=C(CSc1nc2ccccc2s1)Nc1ccc(N2CCOCC2)c(Cl)c1 was read as ELG1 DNA repair -8.3%, TDP1 cell CPT 16.4µM*, ALOX12 inh inconclusive, TDP1 cell noCPT 20.6µM*, RORg inh inconclusive and VP16 counter inconclusive.
For CCN1C(=O)[C@H]2[C@@H](c3ccc(-c4ccc(C(C)=O)cc4)cc3)N[C@@](C)(C(=O)OC)[C@H]2C1=O the results were ELG1 DNA repair inconclusive, TDP1 cell CPT inconclusive and TDP1 cell noCPT -24.4%.
Screening CC(NC(=O)CCC1CCCC1)c1ccccn1 (configuration not stated) returned ALOX12 inh 30.5%.
`Cc1ccccc1C(=O)Nc1ccccc1N1CCOCC1` gave ALOX12 inh -9.5%.
Screening Cc1ccsc1C(=O)N1CCC(CO)(Cc2ccccc2)CC1 returned ELG1 DNA repair -2.8%, TDP1 cell CPT -24.2%, ALOX12 inh 1.0%, TDP1 cell noCPT -26.9%, RORg inh 10µM* and VP16 counter inconclusive.
Screening CCn1c(SC(C)C(=O)Nc2cccc(F)c2)nc2ccccc2c1=O (configuration not stated) returned ALOX12 inh 0.4%.
`Cc1ccc(SCCC(=O)Nc2ccc(OCc3ccccc3)cc2)cc1` gave ELG1 DNA repair 7.8%, TDP1 cell CPT -18.9%, ALOX12 inh 3.5%, TDP1 cell noCPT -21.5%, RORg inh inconclusive and VP16 counter inconclusive.
Screening COc1ccc(/C=N\NC(=O)c2c(C)nc3ccc(Br)cn23)cc1 returned ELG1 DNA repair -2.6%, TDP1 cell CPT 0.581µM*, ALOX12 inh -3.0%, TDP1 cell noCPT 0.731µM*, RORg inh 10µM* and VP16 counter -102.2%.
